Measurements taken from the supplement of paper PMC10849652.
About 8,800 targets were measured; listed, in parts, are those with a hit and a random draw of the rest. About 0.5% of all pairs of compound and target were hits.

Columns and labels:
Test in all cases: log2 fold change, soluble protein after heating vs DMSO (PISA); higher = thermal stabilisation; K562 lysate, 10 uM; active = over 0.2 and 3.5 SD of the protein, either way, in both replicates (recomputed)
[1] = compound: C1=CC=C(C=C1)[C@H](COC2=CC3=C(C=C2)NC(=O)N3)NC(=O)C4=CC=CN(C4=O)CC5=CC(=C(C=C5)F)F
Method in brief: (§1)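 Pellets of K562 cells were dounce-homogenised in PBS pH 7.4 with 1 mM MgCl2, and the crude extract was held at 1 mg/mL protein for a 30 min treatment with 10 μM compound. Aliquots were heated for 3 min over 48°C-58°C and pooled before NP-40 was added to 0.5% at 4°C. The supernatant from 21,000xg for 90 min was quantified by TMTpro 16plex LC-MS/MS with channel sums equalised. Values are reported from duplicates as log-two fold change in thermal stability relative to solvent controls.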

[2] = compound: CC1=C(SC2=C1C(=N[C@H](C3=NN=C(N32)C)CC(=O)N)C4=CC=C(C=C4)Cl)C
Method in brief: as §1

[3] = compound: CC1=C2C(=CC=C1)N=C(N(C2=O)C3=CC=CC=C3C)CN4C=NC5=C(N=CN=C54)N
Method in brief: as §1

[4] = compound: Cc1sc2c(c1C)C(c1ccc(Cl)cc1)=N[C@@H](CC(=O)OC(C)(C)C)c1nnc(C)n1-2
Method in brief: as §1

[5] = compound: c1ccc([C@@H]2C[C@H]2NC2CCNCC2)cc1
Method in brief: as §1

Measured: log2 fold change

RFC4 (UniProt P35249)
Sequence of UniProt P35249 (P35249 whole entry, looked up): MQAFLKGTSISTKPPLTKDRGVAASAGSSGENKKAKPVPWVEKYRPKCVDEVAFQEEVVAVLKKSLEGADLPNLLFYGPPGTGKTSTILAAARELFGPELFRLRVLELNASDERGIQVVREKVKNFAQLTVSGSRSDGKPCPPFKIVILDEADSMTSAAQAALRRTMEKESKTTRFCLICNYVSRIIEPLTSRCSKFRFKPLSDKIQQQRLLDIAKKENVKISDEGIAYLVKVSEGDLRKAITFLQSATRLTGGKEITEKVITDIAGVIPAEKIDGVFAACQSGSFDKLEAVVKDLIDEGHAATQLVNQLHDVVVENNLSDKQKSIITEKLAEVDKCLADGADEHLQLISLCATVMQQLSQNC
inactive: [1] -0.026 | [2] -0.059 | [3] 0.006 | [4] 0.028 | [5] 0.01

RBBP7 (UniProt Q16576)
inactive: [1] -0.029 | [2] 0.013 | [3] 0.009 | [4] -0.042

RBM22 (UniProt Q9NW64)
inactive: [1] -0.073 | [2] 0.012 | [3] 0.036 | [4] 0.072 | [5] 0

RAB27A (UniProt P51159)
inactive: [1] 0.052 | [2] 0.028 | [3] -0.007 | [4] -0.013 | [5] 0.181

RAD51C (UniProt O43502)
Sequence of UniProt O43502 (O43502 whole entry, looked up): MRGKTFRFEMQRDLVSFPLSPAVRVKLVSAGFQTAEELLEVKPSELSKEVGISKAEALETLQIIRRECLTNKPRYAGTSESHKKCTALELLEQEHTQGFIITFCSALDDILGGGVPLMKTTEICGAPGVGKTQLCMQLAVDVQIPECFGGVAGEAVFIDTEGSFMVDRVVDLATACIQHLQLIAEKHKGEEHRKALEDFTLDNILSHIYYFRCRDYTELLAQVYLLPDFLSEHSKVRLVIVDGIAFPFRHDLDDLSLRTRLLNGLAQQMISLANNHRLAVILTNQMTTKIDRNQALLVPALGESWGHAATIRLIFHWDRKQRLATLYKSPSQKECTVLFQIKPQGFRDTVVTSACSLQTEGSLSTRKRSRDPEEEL
inactive: [1] -0.028 | [2] 0.026 | [3] 0.078 | [4] -0.029 | [5] -0.004

SCML2 (UniProt Q9UQR0)
inactive: [1] -0.036 | [2] 0.062 | [3] -0.055 | [4] -0.032 | [5] 0.02

RFWD3 (UniProt Q6PCD5)
inactive: [1] -0.058 | [2] 0.132 | [3] 0 | [4] -0.072 | [5] 0.049

RALA (UniProt P11233)
inactive: [1] -0.013 | [2] 0.071 | [3] -0.008 | [4] -0.004 | [5] -0.225

RFC2 (UniProt P35250)
inactive: [1] -0.009 | [2] 0.006 | [3] -0.008 | [4] 0.043 | [5] -0.033

RBBP7 isoform 2 (UniProt Q16576)
inactive: [1] -0.012 | [2] -0.009 | [3] -0.03 | [4] -0.01 | [5] -0.033

SCAF1 (UniProt Q9H7N4)
inactive: [1] 0.112 | [3] 0.002 | [4] -0.007 | [5] 0.019
active: [2] -0.492

SCO2 (UniProt O43819)
inactive: [1] 0.026 | [2] 0.002 | [3] 0.037 | [4] 0.011 | [5] -0.074

RIOK2 (UniProt Q9BVS4)
inactive: [1] 0.002 | [2] -0.018 | [3] 0.009 | [4] -0.023 | [5] -0.022

RAP1GAP isoform 4 (UniProt P47736)
inactive: [1] 0.019 | [2] -0.012 | [3] -0.019 | [4] -0.009 | [5] 0.007

SEC16A isoform 5 (UniProt O15027)
Sequence of UniProt O15027 (O15027 whole entry, looked up): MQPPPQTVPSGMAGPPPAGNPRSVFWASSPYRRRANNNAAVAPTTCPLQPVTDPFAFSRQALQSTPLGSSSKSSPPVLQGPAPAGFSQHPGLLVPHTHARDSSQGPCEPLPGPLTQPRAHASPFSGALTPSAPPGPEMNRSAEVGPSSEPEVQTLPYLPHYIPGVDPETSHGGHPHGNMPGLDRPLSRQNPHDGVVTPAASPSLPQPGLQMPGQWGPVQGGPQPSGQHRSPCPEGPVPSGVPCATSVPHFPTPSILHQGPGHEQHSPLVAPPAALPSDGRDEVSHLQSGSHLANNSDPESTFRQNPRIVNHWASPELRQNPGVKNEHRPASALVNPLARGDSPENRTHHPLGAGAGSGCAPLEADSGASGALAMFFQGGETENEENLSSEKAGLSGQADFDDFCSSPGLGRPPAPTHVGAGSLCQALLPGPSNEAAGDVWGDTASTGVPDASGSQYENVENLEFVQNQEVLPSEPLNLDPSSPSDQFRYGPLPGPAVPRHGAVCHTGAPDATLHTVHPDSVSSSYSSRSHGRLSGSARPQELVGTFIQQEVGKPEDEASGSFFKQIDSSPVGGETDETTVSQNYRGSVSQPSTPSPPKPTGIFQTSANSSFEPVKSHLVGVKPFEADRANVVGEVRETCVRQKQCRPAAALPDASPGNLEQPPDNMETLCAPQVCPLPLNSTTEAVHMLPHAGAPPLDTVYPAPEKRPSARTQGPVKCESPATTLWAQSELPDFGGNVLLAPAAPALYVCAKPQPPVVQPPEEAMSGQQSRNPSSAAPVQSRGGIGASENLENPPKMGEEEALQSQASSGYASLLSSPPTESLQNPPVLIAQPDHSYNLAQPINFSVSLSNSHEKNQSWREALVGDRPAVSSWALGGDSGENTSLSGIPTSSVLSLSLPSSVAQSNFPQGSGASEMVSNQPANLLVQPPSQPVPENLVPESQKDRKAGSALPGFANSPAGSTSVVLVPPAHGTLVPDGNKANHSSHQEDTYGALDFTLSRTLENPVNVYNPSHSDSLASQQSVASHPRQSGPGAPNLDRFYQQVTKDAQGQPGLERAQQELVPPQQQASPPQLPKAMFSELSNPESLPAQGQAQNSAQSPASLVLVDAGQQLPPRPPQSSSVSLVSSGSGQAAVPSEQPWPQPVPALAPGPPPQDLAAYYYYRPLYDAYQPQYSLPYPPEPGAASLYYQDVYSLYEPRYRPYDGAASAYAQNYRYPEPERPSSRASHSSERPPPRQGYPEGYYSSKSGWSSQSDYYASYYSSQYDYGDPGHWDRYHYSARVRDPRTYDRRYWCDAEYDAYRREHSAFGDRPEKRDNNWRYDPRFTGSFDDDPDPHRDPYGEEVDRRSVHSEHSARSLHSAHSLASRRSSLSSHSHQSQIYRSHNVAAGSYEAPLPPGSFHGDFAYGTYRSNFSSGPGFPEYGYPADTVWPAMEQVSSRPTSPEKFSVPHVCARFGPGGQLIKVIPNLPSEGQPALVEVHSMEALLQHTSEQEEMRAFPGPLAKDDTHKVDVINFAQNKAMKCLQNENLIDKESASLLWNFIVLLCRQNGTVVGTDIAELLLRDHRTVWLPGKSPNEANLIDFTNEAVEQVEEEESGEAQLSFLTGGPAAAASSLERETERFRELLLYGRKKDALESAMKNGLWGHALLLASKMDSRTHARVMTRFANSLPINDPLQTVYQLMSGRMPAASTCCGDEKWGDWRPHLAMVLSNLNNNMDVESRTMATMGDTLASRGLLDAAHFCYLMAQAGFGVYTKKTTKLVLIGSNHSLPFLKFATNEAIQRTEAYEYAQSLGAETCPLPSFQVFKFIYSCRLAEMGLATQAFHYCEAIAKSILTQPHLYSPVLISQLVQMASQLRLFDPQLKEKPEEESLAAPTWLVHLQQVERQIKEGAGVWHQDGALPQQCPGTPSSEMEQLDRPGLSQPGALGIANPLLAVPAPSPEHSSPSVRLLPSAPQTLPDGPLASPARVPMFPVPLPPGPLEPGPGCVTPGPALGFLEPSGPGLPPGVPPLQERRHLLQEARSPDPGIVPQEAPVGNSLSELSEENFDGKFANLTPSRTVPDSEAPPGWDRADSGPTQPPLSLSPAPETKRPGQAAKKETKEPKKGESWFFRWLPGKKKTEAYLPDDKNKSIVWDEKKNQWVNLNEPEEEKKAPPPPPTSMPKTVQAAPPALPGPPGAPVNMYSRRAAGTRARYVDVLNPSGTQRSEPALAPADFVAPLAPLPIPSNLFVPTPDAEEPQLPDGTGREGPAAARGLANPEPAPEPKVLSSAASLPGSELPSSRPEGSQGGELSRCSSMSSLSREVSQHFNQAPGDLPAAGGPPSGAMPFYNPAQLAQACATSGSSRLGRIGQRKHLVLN
inactive: [1] -0.013 | [2] -0.005 | [3] 0.067 | [4] 0.036 | [5] 0.011

RPL37A (UniProt P61513)
inactive: [1] -0.009 | [2] 0 | [3] -0.031 | [4] 0.191 | [5] 0.166

RNF168 (UniProt Q8IYW5)
inactive: [1] -0.008 | [2] -0.052 | [3] 0.017 | [4] 0.061 | [5] -0.068

RPS6KA3 (UniProt P51812)
inactive: [1] -0.049 | [2] -0.031 | [3] -0.008 | [4] 0.009 | [5] -0.061

RPL27 (UniProt P61353)
inactive: [1] 0.034 | [2] 0.031 | [3] 0.003 | [4] 0.008 | [5] 0.101

SCD (UniProt O00767)
inactive: [1] -0.016 | [2] -0.007 | [3] 0.103 | [4] -0.179 | [5] -0.184

RLIM (UniProt Q9NVW2)
inactive: [1] 0.049 | [2] 0.135

RNF213, A0A0A0MTC1
inactive: [1] -0.02 | [2] -0.007 | [3] 0.069 | [4] 0.004 | [5] 0.045

RAPGEF2, A0A2R8YGD3
inactive: [1] -0.043 | [2] 0.021 | [3] -0.046 | [4] -0.003
active: [5] -0.32

RNASEL (UniProt Q05823)
inactive: [1] 0.047 | [2] -0.041 | [3] 0.068 | [4] -0.004 | [5] 0.046

QRSL1 (UniProt Q9H0R6)
inactive: [1] -0.005 | [2] -0.056 | [3] -0.101 | [4] 0.041 | [5] 0.094

RANBP6 (UniProt O60518)
Sequence of UniProt O60518 (O60518 whole entry, looked up): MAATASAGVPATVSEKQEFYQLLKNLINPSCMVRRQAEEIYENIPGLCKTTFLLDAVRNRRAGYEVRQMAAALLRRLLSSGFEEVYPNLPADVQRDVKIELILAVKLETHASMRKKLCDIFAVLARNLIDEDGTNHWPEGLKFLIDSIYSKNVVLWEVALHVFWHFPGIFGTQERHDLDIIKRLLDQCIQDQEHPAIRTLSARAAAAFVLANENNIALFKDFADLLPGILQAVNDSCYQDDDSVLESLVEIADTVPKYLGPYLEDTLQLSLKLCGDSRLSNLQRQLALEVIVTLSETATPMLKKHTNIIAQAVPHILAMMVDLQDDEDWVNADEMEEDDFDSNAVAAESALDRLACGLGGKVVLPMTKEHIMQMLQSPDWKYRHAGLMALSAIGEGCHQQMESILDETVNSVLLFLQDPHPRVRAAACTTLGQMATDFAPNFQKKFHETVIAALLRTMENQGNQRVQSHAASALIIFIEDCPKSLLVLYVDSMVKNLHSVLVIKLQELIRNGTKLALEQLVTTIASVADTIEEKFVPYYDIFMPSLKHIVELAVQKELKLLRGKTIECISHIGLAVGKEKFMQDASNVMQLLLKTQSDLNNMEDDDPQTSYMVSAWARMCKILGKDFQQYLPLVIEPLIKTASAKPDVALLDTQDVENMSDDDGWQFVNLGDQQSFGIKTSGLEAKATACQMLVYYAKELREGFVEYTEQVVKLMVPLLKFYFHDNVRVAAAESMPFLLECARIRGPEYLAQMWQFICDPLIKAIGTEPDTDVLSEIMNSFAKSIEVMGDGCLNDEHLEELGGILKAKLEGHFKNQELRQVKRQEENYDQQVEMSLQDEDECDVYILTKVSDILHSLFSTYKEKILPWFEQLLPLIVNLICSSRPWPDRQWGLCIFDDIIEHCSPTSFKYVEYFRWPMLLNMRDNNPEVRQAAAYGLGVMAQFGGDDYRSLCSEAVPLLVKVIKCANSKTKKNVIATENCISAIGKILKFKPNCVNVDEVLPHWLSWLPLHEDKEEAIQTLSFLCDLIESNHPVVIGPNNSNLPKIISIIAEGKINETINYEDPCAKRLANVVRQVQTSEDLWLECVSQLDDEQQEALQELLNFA
inactive: [1] 0.013 | [2] -0.047 | [3] 0.046 | [4] 0.074 | [5] 0.005

RFC3 (UniProt P40938)
inactive: [1] -0.032 | [2] 0.003 | [3] 0.026 | [4] 0.055 | [5] 0.024

RECQL5 (UniProt O94762)
inactive: [1] -0.081 | [2] 0.014 | [3] 0.011 | [4] -0.174 | [5] 0.064

QTRT2 isoform 4 (UniProt Q9H974)
inactive: [1] -0.004 | [2] 0.014 | [3] -0.03 | [4] -0.019 | [5] -0.157

SDHC (UniProt Q99643)
inactive: [1] -0.045 | [2] -0.016 | [3] 0.035 | [4] -0.085 | [5] -0.09

RXRB isoform 3 (UniProt P28702)
inactive: [1] -0.214 | [2] -0.018 | [3] -0.151 | [4] -0.057 | [5] 0.06

SESN2 (UniProt P58004)
inactive: [1] -0.074 | [2] 0.01 | [3] -0.025 | [4] -0.004 | [5] -0.01

RRM1 (UniProt P23921)
inactive: [1] 0.014 | [2] 0.028 | [3] 0.042 | [4] 0.028 | [5] 0.004

RAB5IF isoform 5 (UniProt Q9BUV8)
inactive: [1] 0.01 | [2] -0.096 | [3] 0.019 | [4] -0.085 | [5] 0.364

RAC2 (UniProt P15153)
inactive: [1] -0.116 | [2] 0.043 | [3] -0.032 | [4] 0.067 | [5] 0.028

REEP6 (UniProt Q96HR9)
inactive: [1] 0.038 | [2] -0.081 | [3] 0.005 | [4] -0.107 | [5] -0.181

RAB3IL1 (UniProt Q8TBN0)
inactive: [1] 0.047 | [2] 0.008 | [3] 0.02 | [4] 0.007 | [5] 0.039

RETSAT (UniProt Q6NUM9)
Sequence of UniProt Q6NUM9 (Q6NUM9 whole entry, looked up): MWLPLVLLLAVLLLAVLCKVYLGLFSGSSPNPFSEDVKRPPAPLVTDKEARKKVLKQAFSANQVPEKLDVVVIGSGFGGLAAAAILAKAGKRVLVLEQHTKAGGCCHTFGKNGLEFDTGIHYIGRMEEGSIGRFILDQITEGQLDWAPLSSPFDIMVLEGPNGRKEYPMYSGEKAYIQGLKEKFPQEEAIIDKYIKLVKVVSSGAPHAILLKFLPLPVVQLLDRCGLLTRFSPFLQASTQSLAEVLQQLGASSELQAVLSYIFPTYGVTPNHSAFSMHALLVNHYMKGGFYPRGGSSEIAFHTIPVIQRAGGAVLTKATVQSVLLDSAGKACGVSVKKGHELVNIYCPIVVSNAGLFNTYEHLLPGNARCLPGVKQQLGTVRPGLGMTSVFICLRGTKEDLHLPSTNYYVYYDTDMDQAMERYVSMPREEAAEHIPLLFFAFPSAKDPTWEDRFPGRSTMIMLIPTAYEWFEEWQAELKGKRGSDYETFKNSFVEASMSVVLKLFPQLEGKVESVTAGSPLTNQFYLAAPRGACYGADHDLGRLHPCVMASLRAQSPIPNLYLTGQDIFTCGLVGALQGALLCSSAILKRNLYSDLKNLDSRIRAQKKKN
inactive: [1] 0.103 | [2] -0.037 | [3] 0.148 | [4] -0.145 | [5] -0.015

RNASEH2B (UniProt Q5TBB1)
inactive: [1] 0.056 | [2] -0.008 | [3] -0.032 | [4] 0.038 | [5] 0.049

RAI14 isoform 2 (UniProt Q9P0K7)
inactive: [1] 0.002 | [2] -0.052 | [3] -0.02 | [4] -0.041 | [5] -0.033

SAMHD1 (UniProt Q9Y3Z3)
inactive: [1] 0.005 | [2] 0.002 | [3] -0.018 | [4] 0.051 | [5] -0.002

RAP1B (UniProt F5GZG1)
inactive: [1] -0.082 | [2] -0.124 | [3] 0.023 | [4] -0.019 | [5] -0.282

RNF181 (UniProt Q9P0P0)
inactive: [1] 0.03 | [2] -0.145 | [3] -0.031 | [4] 0.022 | [5] 0.066

RNF170 (UniProt Q96K19)
inactive: [1] -0.097 | [2] -0.115 | [3] 0.149 | [4] 0.285 | [5] -0.026

RPS6KB1 (UniProt P23443)
inactive: [1] 0.029 | [2] -0.051 | [3] 0.027 | [4] 0.023 | [5] -0.018

RPN2 (UniProt P04844)
inactive: [1] -0.001 | [2] -0.01 | [3] 0.01 | [4] -0.008 | [5] -0.009

RPTOR (UniProt Q8N122)
inactive: [1] 0.015 | [2] -0.024 | [3] 0.035 | [4] -0.008 | [5] 0.04

SCCPDH (UniProt Q8NBX0)
inactive: [1] 0.165 | [2] -0.144 | [3] 0.038 | [4] -0.004 | [5] -0.164

RDH14 (UniProt Q9HBH5)
inactive: [1] 0.123 | [2] -0.016 | [3] -0.076 | [4] 0.102 | [5] -0.058

RAE1 (UniProt P78406)
inactive: [1] -0.022 | [2] -0.081 | [3] -0.005 | [4] 0.07 | [5] -0.022

RIC1 (UniProt Q4ADV7)
inactive: [1] -0.086 | [2] 0.186 | [3] 0 | [4] 0.081 | [5] 0.138

SAP30 (UniProt O75446)
Sequence of UniProt O75446 (O75446 whole entry, looked up): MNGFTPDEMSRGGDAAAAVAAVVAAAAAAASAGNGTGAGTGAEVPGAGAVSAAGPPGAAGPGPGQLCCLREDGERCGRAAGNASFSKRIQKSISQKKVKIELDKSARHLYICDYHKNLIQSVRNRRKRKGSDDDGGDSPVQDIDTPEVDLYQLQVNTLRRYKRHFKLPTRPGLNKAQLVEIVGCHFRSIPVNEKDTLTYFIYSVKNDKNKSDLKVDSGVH
inactive: [1] 0.029 | [2] -0.029 | [3] 0.009 | [4] 0.014 | [5] -0.026

RAB1B (UniProt Q9H0U4)
inactive: [1] -0.015 | [2] 0.021 | [3] 0.056 | [4] 0.013 | [5] -0.17
